Test systems include NCI-H23 lung; NCI-H226 lung; NCI-H322M lung; HOP-62 NSCLC; NCI-H460 lung; HOP-92 NSCLC; NCI-H522 lung; A549/ATCC NSCLC; 786-0 renal; COLO 205 colon; DU-145 prostate; K-562 leukemia; MALME-3M melanoma; MDA-MB-231 breast; RXF 393 renal; SF-268 CNS; SF-295 CNS; SF-539 CNS; UACC-257 melanoma; M14 melanoma.
Common to all, as to test: NCI-60 one-dose screen, 48 h (100 = growth as untreated, 0 = no growth, -100 = all killed)
Common to all, as to details: 10 µM unless noted

The source of these data is PubChem BioAssay (NCI).

The panel holds about 83,000 compounds, 20% with a hit somewhere; the sample as a whole holds those more often.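 Single-dose data. Exposure time 48 hours. Values below 10 considered active.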 Unmarked numbers belong to inactive results. The source made the active and inactive calls.

On to `CC(=O)c1cc2c(N)c(C(=O)Nc3ccccn3)sc2nc1C`, for which the growth with NCI-H23 lung was 87.3%; in the assay on NCI-H226 lung, 86.8%; in the assay with NCI-H322M lung it was 73.6%; in the assay with HOP-62 NSCLC, 88.3%; in the assay on NCI-H460 lung, 45.6%; in the assay on HOP-92 NSCLC, 75.2%. Besides, the growth was 77% in the assay with NCI-H522 lung; 48.7% in the assay on A549/ATCC NSCLC; 88.2% with 786-0 renal; 40.6% with COLO 205 colon; 90.8% in the assay with DU-145 prostate; 97.6% in the assay with K-562 leukemia. In addition, the growth in the assay with MALME-3M melanoma was 90.1%; with MDA-MB-231 breast it was 87.1%; in the assay with RXF 393 renal, 86.4%; in the assay on SF-268 CNS, 93%; with SF-295 CNS, 71.6%; with SF-539 CNS it was 84.9%. For the same compound, the results for the growth in the assay with UACC-257 melanoma and in the assay with M14 melanoma were 86.4% and 54.9%, respectively.
Turning to `Nc1c(C(=O)Nc2ccccn2)sc2nc3c(cc12)C(=O)CCC3`, the growth with NCI-H23 lung was 46.1%; with NCI-H226 lung it was 74.7%; in the assay on NCI-H322M lung, 43.6%; with HOP-62 NSCLC, 40.6%; in the assay on NCI-H460 lung, 6.33% (active); with HOP-92 NSCLC, 87.3%. Further, the growth in the assay with NCI-H522 lung was 12%; in the assay with A549/ATCC NSCLC it was 18%; with 786-0 renal, 35.4%; with COLO 205 colon, 7.57% (active); with DU-145 prostate it was 5.74% (active); in the assay on K-562 leukemia, 22.2%. Moreover, the growth with MALME-3M melanoma was 58.2%; with MDA-MB-231 breast it was 51.6%; with RXF 393 renal, 1.88% (active); in the assay with SF-268 CNS, 53.1%; in the assay with SF-295 CNS it was 16.2%; in the assay with SF-539 CNS it was 14.6%. Also, the results for the growth with UACC-257 melanoma and with M14 melanoma were 69.8% and 18.3%, respectively.
With `Nn1c(SCC(=O)Nc2ccc(Cl)cc2)nnc1-c1cc(F)c(Cl)cc1Cl`, the growth is 93% in the assay with NCI-H23 lung; 93.5% in the assay with NCI-H226 lung; 80.2% with NCI-H322M lung; 55.8% in the assay with HOP-62 NSCLC; 90% in the assay with NCI-H460 lung; 76.6% with HOP-92 NSCLC. For the same compound, the growth in the assay with NCI-H522 lung is 66.1%; in the assay on A549/ATCC NSCLC it was 87.2%; in the assay with 786-0 renal, 93.4%; in the assay with COLO 205 colon, 96.6%; in the assay on DU-145 prostate, 108%; in the assay with K-562 leukemia, 77.4%. For the same compound, the growth with MALME-3M melanoma was 92.6%; in the assay on MDA-MB-231 breast, 81.8%; with RXF 393 renal, 117%; in the assay with SF-268 CNS, 97.4%; in the assay on SF-295 CNS, 87.9%; in the assay with SF-539 CNS, 92.9%. Besides, the growth with UACC-257 melanoma is 98.2%; in the assay with M14 melanoma it was 96.9%.
With `COc1ccc2c(c1)C1(C(=O)N2)C(C#N)=C(c2ccccc2)Nc2c1c(-c1ccccc1)nn2-c1ccccc1` (stereo not given), the growth in the assay on NCI-H23 lung was 51.1%; in the assay with NCI-H226 lung, 101%; in the assay with NCI-H322M lung, 60.4%; with HOP-62 NSCLC it was 66.9%; with NCI-H460 lung, -26.1% (active); in the assay on HOP-92 NSCLC it was 55.6%. The growth in the assay with NCI-H522 lung is 85.9%; in the assay with A549/ATCC NSCLC it was 36.3%; in the assay on 786-0 renal, 62.4%; in the assay on COLO 205 colon it was 60.1%; in the assay on DU-145 prostate, 49.8%; with K-562 leukemia it was 70.4%. Further, the growth in the assay on MALME-3M melanoma was 63.8%; with MDA-MB-231 breast, 45.1%; in the assay on RXF 393 renal, 64.2%; in the assay on SF-268 CNS, 52.1%; in the assay with SF-295 CNS, 69.7%; in the assay on SF-539 CNS, -3.82% (active). The growth with UACC-257 melanoma was 87.9%; with M14 melanoma it was 72.2%.
For the compound `CC1(C)Cc2c(Br)c(Br)c(Br)c(OCC(O)CN3CCOCC3)c2O1` (stereo not given), the growth with NCI-H23 lung was 93.9%; in the assay with NCI-H226 lung, 109%; with NCI-H322M lung it was 72.4%; in the assay with HOP-62 NSCLC, 97.3%; in the assay on NCI-H460 lung, 93.8%; in the assay with HOP-92 NSCLC, -38.2% (active). The growth with NCI-H522 lung is -84.2% (active); in the assay on A549/ATCC NSCLC, 86.7%; in the assay on 786-0 renal, 79.2%; in the assay with COLO 205 colon, 116%; in the assay on DU-145 prostate, 106%; in the assay on K-562 leukemia it was 44.1%. Further, the growth was 35% in the assay on MALME-3M melanoma; 83.2% in the assay with MDA-MB-231 breast; 70.6% in the assay with RXF 393 renal; 105% in the assay on SF-268 CNS; 113% in the assay on SF-295 CNS; 92.9% with SF-539 CNS. Besides, the growth was 97.3% with UACC-257 melanoma and 94.5% with M14 melanoma.
As to `Nc1c(C(=O)Nc2ccccc2)sc2nc3c(cc12)CN(C(=O)OCc1ccccc1)CC3`, the growth is 62.6% in the assay on NCI-H23 lung; 82.7% in the assay with NCI-H226 lung; 70% in the assay with NCI-H322M lung; 44.4% with HOP-62 NSCLC; 34% with NCI-H460 lung; 52.4% in the assay on HOP-92 NSCLC. Also, the growth with NCI-H522 lung is 35.6%; in the assay on A549/ATCC NSCLC, 50.2%; with 786-0 renal, 50%; in the assay with COLO 205 colon it was 55.3%; in the assay with DU-145 prostate, 59.4%; in the assay with K-562 leukemia it was 21.5%. Besides, the growth in the assay on MALME-3M melanoma was 52.3%; in the assay with MDA-MB-231 breast, 68.4%; in the assay on RXF 393 renal, 68.2%; in the assay with SF-268 CNS it was 62.2%; in the assay with SF-295 CNS, 40.7%; in the assay on SF-539 CNS it was 44.9%. The growth with UACC-257 melanoma is 59.6%; with M14 melanoma it was 26.5%.
As to `Nc1c(C(=O)Nc2cccc3ccccc23)sc2nc3c(cc12)CCCCC3`, the growth was 44.8% in the assay with NCI-H23 lung; 72.7% with NCI-H226 lung; 51.3% in the assay with NCI-H322M lung; 38.9% in the assay on HOP-62 NSCLC; 9.6% (active) with NCI-H460 lung; 63.2% with HOP-92 NSCLC. The growth in the assay on NCI-H522 lung is 0.413% (active); with A549/ATCC NSCLC it was 19.3%; with 786-0 renal it was 30.5%; in the assay with COLO 205 colon, 2.61% (active); in the assay on DU-145 prostate, 18.4%; with K-562 leukemia it was 8.68% (active). Also, the growth in the assay with MALME-3M melanoma was 75.7%; in the assay with MDA-MB-231 breast, 49.4%; with RXF 393 renal, 17.5%; with SF-268 CNS, 46.3%; in the assay on SF-295 CNS it was 21.1%; in the assay with SF-539 CNS, -1.19% (active). Further, the growth in the assay on UACC-257 melanoma was 63%; with M14 melanoma, 1.3% (active).
For the compound `O=C(CN1N=C(c2ccc(F)cc2)CCC1=O)Nc1nccs1`, the growth in the assay with NCI-H23 lung is 103%; in the assay with NCI-H226 lung it was 110%; in the assay on NCI-H322M lung it was 100%; with HOP-62 NSCLC, 98.9%; in the assay on NCI-H460 lung, 97.7%; in the assay with HOP-92 NSCLC it was 86.6%. The growth in the assay with NCI-H522 lung is 83.2%; in the assay with A549/ATCC NSCLC, 77.8%; in the assay with 786-0 renal, 103%; in the assay with COLO 205 colon, 113%; in the assay with DU-145 prostate, 118%; in the assay with K-562 leukemia, 92.6%. For the same compound, the growth is 105% with MALME-3M melanoma; 109% with MDA-MB-231 breast; 110% with RXF 393 renal; 99.9% with SF-268 CNS; 97.3% with SF-295 CNS; 98.1% with SF-539 CNS. The values for the growth in the assay with UACC-257 melanoma and in the assay with M14 melanoma were 92.8% and 102%, respectively.
